Screening data (PubChem BioAssay)
Compounds with a hit are over-represented: about 1.6% of the library has one in this group of screens.
KCNQ2 block – KCNQ2 (rat) channel inhibition; O88943; CHO-K1 KCNQ2, FluxOR thallium flux, 20 min; stronger effect = lower value; B-score at 10 µM; 310,000 compounds, 1.1% hits;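 active means fluorescence ratio B-score at most minus 3 library SDs, with starting brightness B-score within 2 library SDs, cut at about -5.5 in these data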
Target sequence (O88943 whole entry, looked up): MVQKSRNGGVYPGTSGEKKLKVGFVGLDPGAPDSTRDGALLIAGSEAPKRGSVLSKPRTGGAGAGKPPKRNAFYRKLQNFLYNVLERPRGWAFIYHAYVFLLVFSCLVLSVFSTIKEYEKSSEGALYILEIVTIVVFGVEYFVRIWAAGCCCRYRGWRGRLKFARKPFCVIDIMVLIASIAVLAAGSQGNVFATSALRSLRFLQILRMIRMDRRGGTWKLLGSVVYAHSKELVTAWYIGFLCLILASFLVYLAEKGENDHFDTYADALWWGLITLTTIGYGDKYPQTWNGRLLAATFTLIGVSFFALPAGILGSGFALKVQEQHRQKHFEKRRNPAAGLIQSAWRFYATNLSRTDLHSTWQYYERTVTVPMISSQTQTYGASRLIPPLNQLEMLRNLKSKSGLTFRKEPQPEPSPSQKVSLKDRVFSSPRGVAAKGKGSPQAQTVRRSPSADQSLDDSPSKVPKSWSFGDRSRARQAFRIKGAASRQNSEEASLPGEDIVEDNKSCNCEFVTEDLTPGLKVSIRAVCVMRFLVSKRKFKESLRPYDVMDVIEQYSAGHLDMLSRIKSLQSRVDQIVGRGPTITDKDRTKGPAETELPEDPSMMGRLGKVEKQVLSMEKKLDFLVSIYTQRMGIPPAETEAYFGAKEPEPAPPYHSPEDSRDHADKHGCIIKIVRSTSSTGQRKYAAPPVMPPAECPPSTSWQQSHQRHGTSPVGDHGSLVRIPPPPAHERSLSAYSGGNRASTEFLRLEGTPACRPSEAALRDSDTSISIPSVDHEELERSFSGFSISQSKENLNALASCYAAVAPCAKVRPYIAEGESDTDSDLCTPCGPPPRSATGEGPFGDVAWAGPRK
KCNQ2 pot – potentiators of rat KCNQ2 potassium channel. O88943. CHO-K1 KCNQ2, FluxOR thallium flux fluorescence; stronger effect = higher value. B-score at 10 µM. 310,000 compounds, 0.54% hits;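 active means fluorescence ratio B-score at least 3 SD of library B-scores, with initial fluorescence B-score within 3 of them, cut at about 5.3 in these data; same plate scores as AID 2156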;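 further: B-score of peak minus minimum over baseline fluorescence ratio after K+ and Tl+ stimulus; positive B-score means potentiation of KCNQ2 with more thallium influx and brighter signal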
Kir21 confirm – confirmation of mouse Kir2.1 potassium channel inhibitors | shares compounds with KCNQ2 pot | 2,300 compounds, 41% hits | Tl flux remaining, % of negative control (stronger effect = lower value), % at 10 µM | Kir2.1-expressing cells, FluxOR thallium flux fluorescence; stronger effect = lower value;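 active means Primary-screen hit whose thallium flux fell at least 3 control SD below untreated wells in both duplicates, with normal baseline fluorescence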;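 further: 0% = blank wells without stimulus and 100% = stimulated no-compound controls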
HEK293 Tl flux – parental HEK293 activity in Kir2.1 inhibitor counter-screen; FluxOR signal as % of negative control (100 = no effect), % at 10 µM; shares compounds with KCNQ2 pot; 2,300 compounds, 19% hits; parental HEK293 cells, FluxOR thallium flux fluorescence; 0% = unstimulated blank wells;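 active means dye signal at least 3 control SD above or below untreated wells in both duplicates, raw fluorescence within 3, either direction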;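 further: percent is based on the flux ratio of peak minus minimum fluorescence over baseline F0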
CHO-K1 ctr – counter-screen for KCNQ2 potentiators: effect in parental CHO-K1 cells. shares compounds with KCNQ2 pot. activity increase over 3SD of controls, % at 10 µM. 1,200 compounds, 43% hits. FluxOR thallium flux fluorescence; zero = vehicle mean+3SD, 100% = vehicle-minus-blank window;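 active means signal rise of at least 3 SD above the untreated control mean, in both duplicate wells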;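 further: counter screen of KCNQ2 potentiator hits so any rise reflects channel-independent effects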
KCNQ1 pot spec – human KCNQ1 counter-target activity of KCNQ2 potentiators | shares compounds with KCNQ2 pot | CHO KCNQ1 stable, FluxOR thallium flux fluorescence; beyond 3SD, as % of vehicle-control signal | activation over 3SD threshold, % at 10 µM | 1,200 compounds, 28% hits | AID 2283;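 active means fluorescence ratio rise of at least 3 SD of vehicle wells above their mean, in both replicate wells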;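 further: 0% = vehicle mean plus 3 SD and 100% = vehicle minus unstimulated blank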
KCNQ2 pot conf – rat KCNQ2 channel potentiator confirmation | shares compounds with KCNQ2 pot | CHO-KCNQ2 cells, FluxOR thallium flux fluorescence | potentiation, less the hit threshold, % at 10 µM | 1,200 compounds, 68% hits;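 active means fluorescence ratio rising 3 SD or more over the vehicle control mean in both replicates, plus primary screen hit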;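 further: peak minus minimum thallium fluorescence divided by baseline after K/Tl stimulus; 0% = vehicle mean plus 3 SD and 100% = vehicle minus unstimulated blank difference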
Kir21 spec – selectivity of KCNQ2 potentiators: effect on mouse Kir2.1. shares compounds with KCNQ2 pot. HEK293 Kir2.1, FluxOR thallium flux fluorescence. activity over 3SD threshold, % at 10 µM. 1,200 compounds, 2% hits;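 active means fluorescence ratio rise of at least 3 SD above the vehicle-control mean, seen in both replicates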;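 further: 0% = vehicle mean plus 3 SD and 100% = vehicle minus no-stimulus blank window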
KCNQ2 W236L MoA – rat KCNQ2 W236L mutant potentiation by KCNQ2 potentiators | shares compounds with KCNQ2 pot | CHO KCNQ2-W236L, automated patch clamp current | current increase over 3SD of negative controls (%), stronger effect = higher value, % at 25 µM | 940 compounds, 10% hits;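 active means current increase at least 3 SD of the untreated controls above them in both duplicate recordings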
The depositor's hits bear a star.

For CC(=O)CSc1ncnc2sc3c(c12)CCC(C)C3 (stereo unspecified) the results were KCNQ2 block inactive, KCNQ2 pot 15*, Kir21 confirm inactive, HEK293 Tl flux 455%*, CHO-K1 ctr 1.6*, KCNQ1 pot spec -2, KCNQ2 pot conf 93*, Kir21 spec 0 and KCNQ2 W236L MoA inactive.
For CC1(C)CC1C(=O)Nc1ccc([N+](=O)[O-])cc1Br (stereo unspecified) the results were KCNQ2 block inactive and KCNQ2 pot 1.4.
For CCN(CC)C(=O)c1cc2c(=O)n3ccccc3nc2s1 the results were KCNQ2 block inactive and KCNQ2 pot 0.76.
O=C(C(=O)N1CCCC1)c1c(-c2ccccc2)[nH]c2ccccc12 was read as KCNQ2 block inactive and KCNQ2 pot 1.6.
For O=C(c1ccc(Br)cc1)N1CCC(C(=O)N2CCN(c3ccccc3)CC2)CC1 the results were KCNQ2 block inactive and KCNQ2 pot 1.5.
For O=C(CCN1C(=O)c2ccccc2C1=O)Nn1cnnc1 the results were KCNQ2 block inactive and KCNQ2 pot 0.67.
For NC(=O)C1CCN(C(=O)COc2ccc3ccccc3c2Br)CC1 the results were KCNQ2 block inactive.
`COc1ccccc1C(CCN(Cc1cccs1)C(C)=O)c1ccco1` (stereo unspecified) gave KCNQ2 block inactive.
For CC(=O)Nc1sc2c(c1C(c1ccccc1Cl)N1CCN(CCO)CC1)CCCC2 (stereo unspecified) the results were KCNQ2 block inactive, KCNQ2 pot 5.3*, CHO-K1 ctr -36, KCNQ1 pot spec -18, KCNQ2 pot conf 38*, Kir21 spec -62 and KCNQ2 W236L MoA inactive.
Screening CCCc1nnc(NC(=O)CCC(=O)N2CCN(C3c4ccccc4-c4ccccc43)CC2)s1 returned KCNQ2 block inactive and KCNQ2 pot 0.05.
For Cc1cc(N/N=C/c2ccccc2[N+](=O)[O-])nc(-n2nc(C)cc2C)n1 the results were KCNQ2 block inactive, KCNQ2 pot 5.4*, Kir21 confirm inactive, HEK293 Tl flux inactive, CHO-K1 ctr -14, KCNQ1 pot spec -33, KCNQ2 pot conf -6 and Kir21 spec -12.
c1cnc(N2CCN(Cc3c[nH]c4ccccc34)CC2)nc1 was read as KCNQ2 block inactive.
For CC(NC(=O)C1CCCCC1)c1ccc2c(c1)OCCO2 (stereo unspecified) the results were KCNQ2 block inactive, KCNQ2 pot 5.7*, Kir21 confirm inactive, HEK293 Tl flux inactive, CHO-K1 ctr 6.0*, KCNQ1 pot spec 39*, KCNQ2 pot conf 8.5*, Kir21 spec -17 and KCNQ2 W236L MoA inactive.
For Nc1nnc(SCC(=O)c2ccccc2)s1 the results were KCNQ2 block inactive and KCNQ2 pot 0.86.
For Cc1cnc(C(=O)Nc2ccccc2-c2nnn(CC(=O)NC3CCCC3)n2)cn1 the results were KCNQ2 block inactive and KCNQ2 pot 0.13.
COc1cccc(C(CC(=O)Nc2cccc3ccccc23)NC(=O)c2ccccc2)c1 (stereo unspecified) was read as KCNQ2 block inactive.
`O=C(NCc1ccc2c(c1)OCO2)c1nc(S(=O)(=O)Cc2ccccc2F)ncc1Cl` gave KCNQ2 block inactive.
Screening CC1Cc2cc(/C(O)=C3/C(=O)C(=O)N(CCN4CCOCC4)C3c3ccc([N+](=O)[O-])cc3)ccc2O1 (stereo unspecified) returned KCNQ2 block inactive.
For O=C(CCSCc1ccccc1F)N1CCN(c2ccccn2)CC1 the results were KCNQ2 block inactive.
